Results from the supplement of paper PMC10849652.
The full data set covers some 7,900 targets. This sample favours those with a hit. About 0.6% of all pairs of compound and target were hits.

Assays:
Test in all cases: log2 fold change, soluble protein after heating vs DMSO (PISA); higher = thermal stabilisation; K562 cells, 10 uM, 30 min; active = over 0.2 and 3.5 SD of the protein, either way, in both replicates (recomputed)
[1] = compound: C[C@@H]1COCCN1C2=NC(=NC(=C2)C3(CC3)S(=O)(=O)C)C4=C5C=CNC5=CC=C4
In short: (§1)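 K562 cells at 2×10^6 cells/mL were given 10 μM compound for 30 min. Aliquots then went through 3 min of heating across 48°C-58°C, were pooled, and were extracted in PBS with 0.5% NP-40 at 4°C, and the supernatant after 21,000xg for 90 min was quantified by TMTpro 16plex LC-MS/MS with channel sums equalised. Thermal stability relative to control samples, from duplicates, is given as log2 fold change.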

[2] = compound: C[C@H](C1=CC=C(C=C1)C(=O)NC2=C3C=CNC3=NC=C2)N
In short: as §1

tozasertib = compound: Cc1cc(Nc2cc(N3CCN(C)CC3)nc(Sc3ccc(NC(=O)C4CC4)cc3)n2)n[nH]1 [tozasertib]
In short: as §1

ispinesib = compound: Cc1ccc(C(=O)N(CCCN)[C@@H](c2nc3cc(Cl)ccc3c(=O)n2Cc2ccccc2)C(C)C)cc1 [ispinesib]
In short: as §1

duvelisib = compound: C[C@H](Nc1ncnc2nc[nH]c12)c1cc2cccc(Cl)c2c(=O)n1-c1ccccc1 [duvelisib]
In short: as §1

gandotinib = compound: Cc1cc(Nc2cc(CN3CCOCC3)c3nc(C)c(Cc4ccc(Cl)cc4F)n3n2)n[nH]1 [gandotinib]
In short: as §1

[3] = compound: Cc1cc(SCc2sc(-c3ccc(C(F)(F)F)cc3)nc2C)ccc1OCC(=O)O
In short: as §1

crizotinib = compound: C[C@@H](Oc1cc(-c2cnn(C3CCNCC3)c2)cnc1N)c1c(Cl)ccc(F)c1Cl [crizotinib]
In short: as §1

doramapimod = compound: Cc1ccc(-n2nc(C(C)(C)C)cc2NC(=O)Nc2ccc(OCCN3CCOCC3)c3ccccc23)cc1 [doramapimod]
In short: as §1

[4] = compound: CS(=O)(=O)c1ccc(-c2cnc(N)c(C(=O)Nc3ccccc3)n2)cc1
In short: as §1

Measured: log2 fold change

NOS1AP (UniProt O75052)
Sequence of UniProt O75052 (O75052 whole entry, looked up): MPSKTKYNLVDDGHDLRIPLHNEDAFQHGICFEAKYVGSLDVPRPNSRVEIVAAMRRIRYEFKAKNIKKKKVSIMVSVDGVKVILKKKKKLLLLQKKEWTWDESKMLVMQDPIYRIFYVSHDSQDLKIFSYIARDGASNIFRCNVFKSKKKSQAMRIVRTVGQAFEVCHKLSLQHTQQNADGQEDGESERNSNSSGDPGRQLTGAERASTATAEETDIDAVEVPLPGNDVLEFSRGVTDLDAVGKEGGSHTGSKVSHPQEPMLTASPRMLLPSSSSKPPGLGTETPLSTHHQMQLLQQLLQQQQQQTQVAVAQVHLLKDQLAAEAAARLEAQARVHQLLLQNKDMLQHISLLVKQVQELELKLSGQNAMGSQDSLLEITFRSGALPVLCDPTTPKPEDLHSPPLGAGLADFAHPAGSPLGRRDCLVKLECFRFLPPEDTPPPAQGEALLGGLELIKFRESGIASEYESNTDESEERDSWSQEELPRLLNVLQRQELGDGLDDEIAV
inactive: [1] 0.101 | [2] 0.237 | tozasertib -0.164 | ispinesib -0.279

MLH1 (UniProt P40692)
Sequence of UniProt P40692 (P40692 whole entry, looked up): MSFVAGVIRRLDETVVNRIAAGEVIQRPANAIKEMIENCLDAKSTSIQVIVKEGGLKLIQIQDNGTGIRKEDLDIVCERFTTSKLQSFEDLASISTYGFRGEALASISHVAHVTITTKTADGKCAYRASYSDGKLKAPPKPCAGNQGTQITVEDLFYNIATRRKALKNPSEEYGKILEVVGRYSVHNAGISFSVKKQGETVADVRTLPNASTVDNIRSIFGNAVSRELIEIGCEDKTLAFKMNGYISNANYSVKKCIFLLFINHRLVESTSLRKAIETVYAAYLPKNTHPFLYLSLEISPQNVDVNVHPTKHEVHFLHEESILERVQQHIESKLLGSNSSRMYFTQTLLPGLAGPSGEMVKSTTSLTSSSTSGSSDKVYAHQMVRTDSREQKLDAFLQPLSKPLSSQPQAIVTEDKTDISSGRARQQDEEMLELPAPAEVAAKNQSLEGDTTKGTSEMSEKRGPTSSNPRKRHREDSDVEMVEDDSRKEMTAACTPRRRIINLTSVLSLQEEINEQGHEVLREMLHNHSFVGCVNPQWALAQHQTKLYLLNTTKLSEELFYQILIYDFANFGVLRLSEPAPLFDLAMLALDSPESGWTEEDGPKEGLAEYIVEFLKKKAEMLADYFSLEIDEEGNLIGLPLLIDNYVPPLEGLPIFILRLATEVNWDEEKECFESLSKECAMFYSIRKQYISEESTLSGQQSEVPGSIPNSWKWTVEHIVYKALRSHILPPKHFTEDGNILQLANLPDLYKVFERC
inactive: [1] 0.042 | [2] -0.127 | duvelisib 0 | gandotinib -0.068 | tozasertib -0.124 | [3] 0.094

MRM2 (UniProt Q9UI43)
Sequence of UniProt Q9UI43 (Q9UI43 whole entry, looked up): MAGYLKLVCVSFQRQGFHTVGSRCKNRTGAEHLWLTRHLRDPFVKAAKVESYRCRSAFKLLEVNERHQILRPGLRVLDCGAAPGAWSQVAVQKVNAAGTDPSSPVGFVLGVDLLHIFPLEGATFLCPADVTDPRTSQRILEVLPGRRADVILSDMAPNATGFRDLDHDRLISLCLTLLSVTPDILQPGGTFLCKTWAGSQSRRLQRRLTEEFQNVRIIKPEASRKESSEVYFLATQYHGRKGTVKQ
inactive: [2] -0.042 | duvelisib 0 | tozasertib -0.119 | [3] 0.123

NA (UniProt J3KR12)
inactive: crizotinib 0.251 | [1] 0.061 | doramapimod -0.017 | ispinesib 0.006

MORC2 (UniProt Q9Y6X9)
Sequence of UniProt Q9Y6X9 (Q9Y6X9 whole entry, looked up): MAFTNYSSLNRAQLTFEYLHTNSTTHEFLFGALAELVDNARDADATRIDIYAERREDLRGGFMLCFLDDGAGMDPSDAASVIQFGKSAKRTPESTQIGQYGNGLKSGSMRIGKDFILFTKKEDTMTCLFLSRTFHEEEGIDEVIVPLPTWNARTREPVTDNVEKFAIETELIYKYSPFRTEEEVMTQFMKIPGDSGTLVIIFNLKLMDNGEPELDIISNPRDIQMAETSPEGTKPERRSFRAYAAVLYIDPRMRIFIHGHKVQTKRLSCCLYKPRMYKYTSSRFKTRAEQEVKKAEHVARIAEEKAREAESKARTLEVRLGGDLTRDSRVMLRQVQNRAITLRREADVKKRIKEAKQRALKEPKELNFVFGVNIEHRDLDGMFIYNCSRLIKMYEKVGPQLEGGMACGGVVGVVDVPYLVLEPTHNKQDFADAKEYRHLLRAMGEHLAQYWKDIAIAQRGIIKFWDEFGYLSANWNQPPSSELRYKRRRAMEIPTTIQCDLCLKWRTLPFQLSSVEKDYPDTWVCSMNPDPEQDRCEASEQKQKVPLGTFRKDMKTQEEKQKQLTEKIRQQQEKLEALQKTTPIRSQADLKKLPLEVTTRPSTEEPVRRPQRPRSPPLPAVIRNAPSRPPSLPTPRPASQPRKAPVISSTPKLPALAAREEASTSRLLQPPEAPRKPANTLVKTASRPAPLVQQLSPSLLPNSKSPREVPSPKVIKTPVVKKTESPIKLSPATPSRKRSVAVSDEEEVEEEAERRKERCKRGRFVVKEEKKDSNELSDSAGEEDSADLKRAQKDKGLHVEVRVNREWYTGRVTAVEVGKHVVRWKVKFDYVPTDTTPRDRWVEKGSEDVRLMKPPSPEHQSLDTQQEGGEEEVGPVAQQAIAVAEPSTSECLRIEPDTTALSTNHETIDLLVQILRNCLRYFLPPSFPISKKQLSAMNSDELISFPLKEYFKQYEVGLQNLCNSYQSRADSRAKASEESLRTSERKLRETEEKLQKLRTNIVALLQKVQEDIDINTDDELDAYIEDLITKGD
inactive: crizotinib 0.027 | [1] 0.065 | doramapimod -0.042

NCOA5 (UniProt Q9HCD5)
inactive: [4] -0.005 | crizotinib -0.131 | duvelisib -0.155 | gandotinib 0.05 | [3] 0.052 | doramapimod 0.168 | ispinesib 0.02

OAF (UniProt Q86UD1)
Sequence of UniProt Q86UD1 (Q86UD1 whole entry, looked up): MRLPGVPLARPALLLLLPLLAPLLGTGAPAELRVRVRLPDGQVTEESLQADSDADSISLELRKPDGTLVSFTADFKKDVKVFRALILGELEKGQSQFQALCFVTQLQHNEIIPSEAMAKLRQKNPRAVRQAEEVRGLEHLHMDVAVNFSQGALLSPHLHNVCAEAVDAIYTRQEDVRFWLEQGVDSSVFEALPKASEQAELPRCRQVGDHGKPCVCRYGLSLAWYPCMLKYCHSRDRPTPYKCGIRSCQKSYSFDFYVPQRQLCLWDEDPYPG
inactive: [4] -0.112 | ispinesib 0.014

NA (UniProt B2RBV5)
Sequence of UniProt B2RBV5 (B2RBV5 whole entry, looked up): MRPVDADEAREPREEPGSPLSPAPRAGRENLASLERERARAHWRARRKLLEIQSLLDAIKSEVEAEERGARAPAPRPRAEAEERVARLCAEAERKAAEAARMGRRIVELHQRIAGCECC
inactive: [4] -0.027 | [1] 0.064 | gandotinib 0

MOB2 isoform 3 (UniProt Q70IA6)
Sequence of UniProt Q70IA6 (Q70IA6 whole entry, looked up): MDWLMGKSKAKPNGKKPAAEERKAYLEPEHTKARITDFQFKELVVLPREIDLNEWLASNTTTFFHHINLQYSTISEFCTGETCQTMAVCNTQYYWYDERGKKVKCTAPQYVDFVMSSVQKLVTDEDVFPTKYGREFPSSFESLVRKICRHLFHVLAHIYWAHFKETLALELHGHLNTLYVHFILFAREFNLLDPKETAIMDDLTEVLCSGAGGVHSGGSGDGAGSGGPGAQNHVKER
inactive: [1] -0.166 | [2] 0.044 | gandotinib -0.093 | tozasertib -0.1 | ispinesib -0.025

MOB3B (UniProt Q86TA1)
Sequence of UniProt Q86TA1 (Q86TA1 whole entry, looked up): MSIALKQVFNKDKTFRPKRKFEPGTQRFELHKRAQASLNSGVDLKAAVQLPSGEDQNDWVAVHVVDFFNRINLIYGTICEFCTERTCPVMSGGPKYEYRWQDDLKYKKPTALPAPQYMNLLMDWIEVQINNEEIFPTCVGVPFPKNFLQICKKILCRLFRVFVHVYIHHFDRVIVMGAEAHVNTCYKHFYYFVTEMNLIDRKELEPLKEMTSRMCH
inactive: crizotinib -0.078 | [2] 0.098 | gandotinib 0.039 | tozasertib -0.025 | doramapimod 0

NPC1L1 (UniProt Q9UHC9)
Sequence of UniProt Q9UHC9 (Q9UHC9 whole entry, looked up): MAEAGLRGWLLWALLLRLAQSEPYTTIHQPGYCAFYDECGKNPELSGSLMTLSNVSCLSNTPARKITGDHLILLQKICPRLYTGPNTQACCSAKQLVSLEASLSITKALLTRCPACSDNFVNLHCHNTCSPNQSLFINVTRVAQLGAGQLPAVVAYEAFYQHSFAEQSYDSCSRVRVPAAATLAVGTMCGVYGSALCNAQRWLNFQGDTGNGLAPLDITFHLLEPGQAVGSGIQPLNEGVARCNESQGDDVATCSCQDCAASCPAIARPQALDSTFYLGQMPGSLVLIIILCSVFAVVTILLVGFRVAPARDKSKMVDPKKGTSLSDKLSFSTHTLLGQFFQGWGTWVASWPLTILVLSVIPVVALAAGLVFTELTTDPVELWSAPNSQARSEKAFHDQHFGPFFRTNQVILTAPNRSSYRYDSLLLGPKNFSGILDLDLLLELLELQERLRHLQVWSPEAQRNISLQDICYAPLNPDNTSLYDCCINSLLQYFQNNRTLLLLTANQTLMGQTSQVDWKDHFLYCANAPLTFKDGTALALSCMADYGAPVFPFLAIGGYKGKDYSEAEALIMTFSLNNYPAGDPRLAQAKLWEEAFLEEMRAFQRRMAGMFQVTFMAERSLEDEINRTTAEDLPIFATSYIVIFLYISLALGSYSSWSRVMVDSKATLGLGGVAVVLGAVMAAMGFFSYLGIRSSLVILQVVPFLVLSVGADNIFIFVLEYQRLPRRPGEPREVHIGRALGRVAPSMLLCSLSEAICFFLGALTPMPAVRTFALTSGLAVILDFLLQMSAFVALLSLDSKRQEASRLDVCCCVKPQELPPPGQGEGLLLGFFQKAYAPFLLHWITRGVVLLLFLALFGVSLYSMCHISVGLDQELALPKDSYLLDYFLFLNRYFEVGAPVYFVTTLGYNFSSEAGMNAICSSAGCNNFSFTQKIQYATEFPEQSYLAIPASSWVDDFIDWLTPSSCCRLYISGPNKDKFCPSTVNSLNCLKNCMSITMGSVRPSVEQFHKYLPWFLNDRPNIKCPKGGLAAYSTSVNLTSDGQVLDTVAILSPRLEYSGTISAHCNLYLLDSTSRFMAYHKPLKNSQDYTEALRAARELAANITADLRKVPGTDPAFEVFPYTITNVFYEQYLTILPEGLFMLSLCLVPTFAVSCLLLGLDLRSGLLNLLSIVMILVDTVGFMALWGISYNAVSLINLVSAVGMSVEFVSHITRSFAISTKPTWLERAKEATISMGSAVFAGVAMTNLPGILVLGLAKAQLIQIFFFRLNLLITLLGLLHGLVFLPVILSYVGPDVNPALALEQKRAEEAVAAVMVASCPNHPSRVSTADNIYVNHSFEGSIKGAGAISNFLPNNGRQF
inactive: [4] 0.002 | crizotinib -0.07 | [2] -0.044 | duvelisib 0.107 | tozasertib -0.059 | [3] -0.159 | doramapimod 0.033

MXRA7 isoform 3 (UniProt P84157)
inactive: ispinesib -0.092

NUDT1 (UniProt P36639)
inactive: [4] 0.185 | [1] 0.08 | [2] 0.107 | duvelisib 0.61 | gandotinib -0.167 | tozasertib -0.057 | [3] 0.017 | doramapimod -0.113 | ispinesib 0.012

OVCA2 (UniProt Q8WZ82)
Sequence of UniProt Q8WZ82 (Q8WZ82 whole entry, looked up): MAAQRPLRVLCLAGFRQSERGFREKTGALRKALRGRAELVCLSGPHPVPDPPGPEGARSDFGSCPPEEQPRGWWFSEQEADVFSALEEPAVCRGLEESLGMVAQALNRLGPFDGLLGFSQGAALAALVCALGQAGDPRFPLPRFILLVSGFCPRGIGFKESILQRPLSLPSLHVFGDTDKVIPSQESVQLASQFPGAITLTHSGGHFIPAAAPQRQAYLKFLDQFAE
inactive: crizotinib 0.064 | gandotinib -0.232 | doramapimod -0.186 | ispinesib 0.026

NA isoform 3 (UniProt Q4G0T1)
inactive: [4] 0.023 | crizotinib -0.004 | [2] -0.157 | duvelisib 0.042 | tozasertib 0.005 | [3] -0.001 | doramapimod 0.077 | ispinesib -0.099

NAP1L1 (UniProt B7Z9C2)
inactive: crizotinib -0.015 | duvelisib 0.327 | gandotinib 0.041 | [3] 0.433 | doramapimod 0.155

OXR1 isoform 2 (UniProt Q8N573)
inactive: crizotinib -0.027 | [1] 0.187 | [2] -0.105 | duvelisib 0.024 | gandotinib -0.225 | tozasertib 0.005 | [3] 0.043 | doramapimod 0.022 | ispinesib -0.134
